# Experimental data as given in PubChem BioAssay AID2551 (National Center for Advancing Translational Sciences (NCATS), 2010).
# About 17,000 (5.5%) of roughly 310,000 compounds were called active. Not shown: some 11% with an inconclusive outcome. What follows is part of a selection rich in actives, with near analogues and random picks from the rest. Entries that show only a call come without a potency. A number with no mark means an inactive call. Calls follow the shape of the dose curve; as a rule, active = well fitted inhibition curve with a large enough effect; inconclusive = small, poorly fitted or top-dose-only effect, or effect the other way; inactive = no such curve, though single readings can be large or run the other way.
# Molecular target: Nuclear receptor ROR-gamma (Mus musculus) (UniProt P51450)
# Assay: qHTS for inhibitors of ROR gamma transcriptional activity; also: nearly all actives have a fitted effect of over 60% in size
# Settings: Drosophila S2 Gal4-RORgamma UAS-luciferase reporter, 20 h; series mostly up to 53.6 µM
# In short: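 Using a luciferase readout, inhibitors were identified by reduced reporter activity in Drosophila cells coexpressing a copper-inducible Gal4–ROR gamma fusion and UAS-driven Photinus luciferase, incubated 20 hr after 700 uM copper sulfate.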
# Potency is read from the fitted curve at half-maximal effect.
# Sequence of Nuclear receptor ROR-gamma (Mus musculus) (P51450 whole entry, looked up): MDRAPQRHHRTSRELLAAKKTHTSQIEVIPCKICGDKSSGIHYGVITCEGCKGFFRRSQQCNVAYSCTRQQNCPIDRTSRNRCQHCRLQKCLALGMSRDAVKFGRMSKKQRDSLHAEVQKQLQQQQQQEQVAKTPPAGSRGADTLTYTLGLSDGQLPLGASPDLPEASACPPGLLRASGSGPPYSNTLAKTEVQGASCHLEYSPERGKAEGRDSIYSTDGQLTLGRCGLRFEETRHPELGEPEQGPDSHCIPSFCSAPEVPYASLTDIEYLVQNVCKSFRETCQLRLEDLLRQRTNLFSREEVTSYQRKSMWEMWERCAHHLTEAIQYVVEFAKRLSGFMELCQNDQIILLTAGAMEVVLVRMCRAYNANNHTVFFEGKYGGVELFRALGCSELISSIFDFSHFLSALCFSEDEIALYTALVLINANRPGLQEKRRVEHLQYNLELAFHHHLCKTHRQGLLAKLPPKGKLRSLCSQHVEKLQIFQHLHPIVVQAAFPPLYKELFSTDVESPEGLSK
Compound,Potency,"activity change, negative = inhibition"
Oc1cccc(/C=N/Nc2ccc(Cl)nn2)c1O,1.41 µM (active),
COc1cc(Br)c(-c2sc(Nc3ccccc3)n[n+]2-c2ccccc2)cc1OC,11.2 µM (active),
COc1ccc(NC(=O)CS(=O)(=O)c2ccccc2)cc1,inactive,
CCn1c(/C=C/c2ccc([N+](=O)[O-])o2)nc2ccccc2c1=O,7.94 µM (active),
CCn1c(C(C)C)n[nH]c1=S,inactive,
COc1ccc(-n2c(-c3ccc(OC)c(OC)c3)n[nH]c2=S)cc1,11.2 µM (active),
COc1ccc2[nH]c3c(C)c4cc[n+](C)cc4c(C)c3c2c1,inactive,
C=CCOc1c(CNn2cn[nH]c2=S)cccc1OC,11.2 µM (active),
O=C(N/N=C/c1cccc([N+](=O)[O-])c1)c1ccncc1,inactive,
CC(C(=O)c1ccc(-c2ccccc2)cc1)[n+]1cccc(Br)c1 (stereo not given),inactive,
O=c1[nH]c(CCl)nc2cc(-c3ccc(Cl)cc3)sc12,7.08 µM (active),
Cc1ccc(-c2ccc(/C=C(\C#N)C(N)=S)o2)c([N+](=O)[O-])c1,11.2 µM (active),
CC(=O)OCC(NC(=O)C(Cc1ccccc1)NC(=O)OC(C)(C)C)C1OC(n2ccc(=O)[nH]c2=O)C(OC(C)=O)C1OC(C)=O (stereo not given),inactive,
CCN1N=C(c2ccccc2)CCC1=O,inactive,
CC(C(=O)N1CCN(c2ccccc2F)CC1)c1ccc([N+](=O)[O-])cc1 (stereo not given),inactive,
COc1cc(SC)ccc1C(=O)Nc1nc(C)cs1,1.26 µM (active),
COc1ccc(/C=C2\NC(=O)[C@@H]3Cc4ccccc4CN3C2=O)cc1,inactive,
COc1ccc(C(=O)NC(C)Cn2nc(C)cc2C)cc1OC1CCN(C(C)=O)CC1 (stereo not given),inactive,
COc1ccc(S(=O)(=O)N2CCC(C(=O)NCCC(=O)NCc3cccc(OC)c3)CC2)cc1,inactive,
COc1ccccc1-c1cnn2c(N3CCOCC3)cc(C)nc12,inactive,
CCOC(=O)C1CCN(S(=O)(=O)c2ccc3c(c2)N(C(C)=O)CCO3)CC1,inactive,
COc1cccc(NC(=O)NCc2ccc(F)cc2)c1,inactive,

Compound,Potency,"activity change, negative = inhibition"
COc1cccc(/C=C2\Sc3ccc(C(=O)NCC4CCCO4)cc3N(C)C2=O)c1 (stereo not given),inactive,
CCN1CCN(C(=O)C2CCCN(S(=O)(=O)c3ccc(OC)c(OC)c3)C2)CC1 (stereo not given),inactive,
Cc1cccc(C(=O)NNC(=O)CSc2nnc(C(C)C)n2C)c1,inactive,
COc1ccc(/C=N/Nc2cc(N3CCOCC3)nc(C)n2)c(OC)c1,inactive,
O=C(Nc1ccccc1-c1ccccc1)c1ccccc1[N+](=O)[O-],inactive,
COCCNC(=S)N(Cc1cccnc1)Cc1ccc(OC)c(OC)c1,inactive,
COc1cc(CN2CCCC(C(=O)c3ccc(SC)cc3)C2)cc(Cl)c1O (stereo not given),,-3.37% [at 1.91 µM]
COc1ccc(NC(=O)COc2ccc(C(=O)c3ccc(F)cc3)cc2)cc1S(N)(=O)=O,inactive,
CC(=O)Nc1ccc(NC(=S)NC(=O)/C=C/c2ccccc2)cc1,inactive,
COc1ccc(C(=O)NCCCN2CCOCC2)cc1Br,inactive,
Cc1ccc(NC(=O)C(=O)NCc2ccco2)c(C)c1,inactive,
COCCn1c(N)c(NCc2ccccc2)c(=O)[nH]c1=O,inactive,
CC(C)CC[n+]1ccn(C2=C([O-])c3ccccc3C(=O)/C2=N\S(=O)(=O)c2ccccc2)c1,11.2 µM (active),
CC(C)c1nc2cc(C(=O)NC(C)c3cnn(C)c3)ccc2o1 (stereo not given),inactive,
COc1ccc2cc(S(=O)(=O)Nc3ccccn3)ccc2c1,inactive,
C=CCNC(=O)COc1coc(CN2CCN(Cc3ccccc3)CC2)cc1=O,inactive,
O=C(Nc1cccc(Cl)c1)Nc1nnc(-c2ccccc2)o1,inactive,
Cc1c(NC(=O)CSCc2ccccc2)cccc1C(=O)O,inactive,
COc1cc(C(=O)OC2CCOC2=O)c([N+](=O)[O-])cc1OC (stereo not given),inactive,
COCCNC(=O)CN(Cc1ccco1)C(=O)CCC(=O)Nc1nccs1,inactive,
COc1cc2[nH]c(=O)n(Cc3ccc(C(=O)NC4CCN(Cc5ccccc5)CC4)cc3)c(=O)c2cc1OC,inactive,
CC(=O)c1ccc(NC(=O)c2ccc(-n3cncn3)c([N+](=O)[O-])c2)cc1,inactive,

Compound,Potency,"activity change, negative = inhibition"
CCN(CC(=O)Nc1ccc2c(c1)OCO2)S(=O)(=O)c1ccccc1,inactive,
C=CCn1c(=S)[nH]c2nc3c(cc2c1=O)COC(C)(C)C3,3.98 µM (active),
O=C(CCCN1CCc2[nH]c3ccc(F)cc3c2C1)c1ccc(F)cc1,inactive,
CCCNC(=O)c1cnc(-c2ccccc2)nc1-c1ccccc1,inactive,
O=C(Nc1cccc(NC(=O)c2cccc(F)c2)c1)c1ccccc1,inactive,
Cc1ccc2nc(N(CCN(C)C)C(=O)C3=COCCO3)sc2c1,inactive,
CN(Cc1ccccc1)C(=O)c1cccc(C(=O)N(C)Cc2ccccc2)c1,inactive,
O=C1CCN(Cc2ccccc2)CCN1[C@H](CSc1ccccc1)c1ccccc1,inactive,
COCCNC(=O)C(c1ccc(C)cc1)N(C(=O)CCC(=O)Nc1ccccn1)c1cccc(C)c1 (stereo not given),inactive,
O=C(/C=C\NCC(=O)c1ccccc1)c1ccccc1,inactive,
COc1ccc(S(=O)(=O)N(CC(=O)N/N=C/c2ccccc2C(=O)O)c2ccccc2OC)cc1,inactive,
O=C(N/N=C/c1ccccc1O)/C(=C/c1ccccc1)CCO,1.12 µM (active),
O=C(CC1C(=O)NCCN1CC(c1ccccc1)c1ccccc1)NCC1CCOCC1 (stereo not given),inactive,
COc1cc(CC(=O)N2CCC(n3nccc3NC(=O)C3CC3)CC2)cc(OC)c1OC,inactive,
c1ccc2sc(NN=C3CCCC3)nc2c1,7.94 µM (active),
COC(=O)Cn1cnc2scc(-c3ccc(C)c(C)c3)c2c1=O,inactive,
COc1cc(/C=N/NC(=O)c2ccc(N3CCCC3=O)cc2)ccc1O,inactive,
O=C(c1ccc(F)cc1)N1CCCC(C(=O)N2CCCCC2)C1 (stereo not given),inactive,
COc1ccc(Cn2c(=S)[nH]c3cc(C(=O)N4CCCCC4)ccc3c2=O)cc1,8.91 µM (active),
CCOc1ncccc1C(=O)OCc1cn2cc(Cl)ccc2n1,inactive,
C=C(C)COc1ccc(-c2n[nH]c(C)c2-c2ccccc2OC)c(O)c1,14.1 µM (active),
